Most compounds without a hit are left out; they make up all but 6.8% or so of the library.
NS3h inh CB: blocks HCV NS3 helicase binding to DNA. NS3h Cy5-dT15 DNA binding, fluorescence polarization. inhibition, % at 100 µM. AID 687043. actives 1.6% (n = 16,000);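 active means inhibition above the average over every tested compound plus 3 SD, cut at about 40% in these data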
Cy5 interf NS3h: enhances or quenches Cy5 fluorescence in NS3h assay. Cy5-dT15 DNA with NS3h, fluorescence interference; actives lie on both sides; signal over control mean, under 1 quenches. fluorescence interference ratio at 100 µM. actives 6% (n = 16,000);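 active means compound fluorescence over control fluorescence at most 0.8, a quencher, or at least a set upper limit, an enhancer; inactive means ratio between 0.8 and the set upper limit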
Active calls of the source: *.

SMILES	NS3h inh CB	Cy5 interf NS3h
O=C(CSc1cc(Cl)ccc1Cl)Nc1cccc(C(F)(F)F)c1	-4	0.89
COc1ccc(/C=C/C(=O)N(C(C)C)C(C)C)cc1Br	8	1
Cc1cc(/C=C2\C(=O)NC(=S)N(c3ccccc3)C2=O)c(C)n1-c1ccccc1	0	1.1
CCC(=O)Nc1nc(C)c(-c2csc(Nc3cc(C)ccn3)n2)s1	14	0.98
CCOC(=O)c1c(NC(=O)c2cc3n(n2)C(C(F)(F)F)CC(c2ccco2)N3)sc(C)c1C (centres undefined)	6	0.75*
COc1ccc(C(=O)N2CCN(c3ccc([N+](=O)[O-])cc3)CC2)cc1Cl	11	0.96
Nc1nnnn1/N=C\c1ccc(C=O)cc1	-9	0.71*
COc1cc(/C=C2\C(=O)NC(=O)N(c3ccc(Cl)cc3)C2=O)cc(I)c1OC	10	1.1
CN(C)c1ccc(NC(=O)c2cc(Cl)ccc2Cl)cc1	45*	0.99
O=C(O)COc1ccc2ccc(=O)oc2c1	2	1.2
Cc1ccc(C(=O)Oc2cccc(C3C4=C(CC(C)(C)CC4=O)NC4=C3C(=O)c3ccccc34)c2)cc1 (centres undefined)	9	0.97
O=C(c1ccccc1)N1CCN=C1c1ccccc1	-8	0.88
O=C(Nc1nc(CC23CC4CC(CC(C4)C2)C3)cs1)c1ccc(F)cc1	11	1.1
O=C1c2ccccc2NC(c2ccc3c(c2)OCO3)N1c1ccc(F)cc1 (centres undefined)	13	1.1
COC(=O)c1ccccc1NC(=O)c1cc2nc(-c3ccccc3)cc(C)n2n1	14	0.73*
COc1cccc(C(=O)N2CCN(C3CC4CCC3C4)CC2)c1 (centres undefined)	-10	0.68*
O=C(/C=C/c1ccc(-c2ccccc2[N+](=O)[O-])o1)Nc1ccc(N2CCOCC2)cc1	17	0.96
Cc1c(OCc2ccccc2)ccc2c3c(c(=O)oc12)CCC3	10	1.1
N/C(=N\OCC(=O)Nc1ccc(F)cc1)c1nonc1N	0	1
CCc1cc2c(=O)c(-c3nc4ccccc4[nH]3)coc2c(CN2CCOCC2)c1O	12	0.89
C=CCN1C(=O)/C(=C\c2ccc(OC(=O)c3cccc(Br)c3)cc2)SC1=S	7	0.75*
CC1=NN(c2ccc(C(=O)O)cc2)C(=O)/C1=C\c1ccc(-c2cccc(C(=O)O)c2)o1	31	1
CCOC(=O)C1=C(C)N=c2s/c(=C\c3cccs3)c(=O)n2C1c1ccc(SC)cc1 (centres undefined)	14	0.91
CCc1ccccc1NC(=O)[C@H]1CC=CC[C@H]1C(=O)O	19	0.74*
COc1ccc(C(=O)Nc2ccc(C(=O)O)cc2)cc1	-3	1.2*
SMILES	NS3h inh CB	Cy5 interf NS3h
COCCOC(=O)c1ccc(NC(=O)c2ccc(C(C)(C)C)cc2)cc1	6	0.95
COc1ccc(C2=C(Nc3cccc([N+](=O)[O-])c3)c3ccccc3C2=O)cc1	11	0.95
COC(=O)c1ccc(C(=O)OC)c(NC(=O)CC(c2ccccc2)c2ccccc2)c1	14	0.75*
Cc1nnc(C)n1/N=C\c1ccc(O)cc1O	0	0.99
CCc1ccc(NC(=O)CSc2nnc(-c3ccco3)n2-c2ccccc2)cc1	-4	0.8*
NC(=O)c1cc2nc(-c3cccs3)cc(C(F)(F)F)n2n1	11	0.66*
COc1ccccc1NC(=O)CSc1nsc(SCC(=O)Nc2ccccc2OC)n1	1	0.9
O=[N+]([O-])c1ccc(N2CCN(S(=O)(=O)c3ccccc3)CC2)cc1Sc1cccc2cccnc12	14	0.97
O=C1NC(=S)S/C1=C\c1ccc(C(=O)O)cc1	14	0.97
Cc1cc(OCC(=O)Nc2cccnc2)cc(C)c1Cl	-10	0.8*
CCc1c(C#N)c(N)nc(SCC(=O)c2ccc(-c3ccccc3)cc2)c1C#N	3	1
Cc1ccc(C(=O)N/C(=C\c2cccc([N+](=O)[O-])c2)C(=O)Nc2ccc(C)c(C)c2)cc1	2	1.2*
COC(=O)c1c(NC(=O)Nc2ccc(Cl)c(Cl)c2)sc2c1CCC2	-7	1.2*
CCc1ccccc1NC(=O)CC1S/C(=N/N=C(C)\C=C\c2ccc(OC)cc2)NC1=O (centres undefined)	-29	1.2*
Cc1ccc(N2C(=O)CC(NCCCN3CCOCC3)C2=O)cc1 (centres undefined)	25	1.1
COc1cc(/C=C/c2[nH]c(=O)[nH]c(=O)c2[N+](=O)[O-])cc(Br)c1OCc1ccccc1	13	1.1
COC(=O)C1=C(C)N=c2s/c(=C/c3ccco3)c(=O)n2C1c1ccccc1Cl (centres undefined)	-2	1.1
Cc1ccc(-c2ccc(/C=C3\SC(=S)NC3=O)o2)c([N+](=O)[O-])c1	20	0.89
COc1c(Cl)ccc(Cl)c1C(=O)Nc1c(C)cccc1C(C)C	5	1.1
Cc1ccc(-c2ccc(/C=C(/C#N)C(=O)Nc3ccc(F)cc3)o2)c(Br)c1	3	1
CN(C)c1ccc(/C=C2/C(=O)NC(=O)N(CCCO)C2=O)cc1	19	0.94
O=C(NC(=S)Nc1ccc(O)c(-c2nc3ccccc3o2)c1)c1ccco1	-6	1.1
O=C(COc1cccc2ccccc12)NCc1ccccn1	1	0.91
CCOc1cc(/C=C2/SC(=S)N(Cc3ccccc3)C2=O)ccc1OCc1ccccc1	1	1.1
COc1ccccc1OCCOc1ccc(/C=N\N2C(=O)CSC2=S)cc1	6	1.1
SMILES	NS3h inh CB	Cy5 interf NS3h
CCc1cc2c(=O)c(-c3nc4ccccc4s3)c(C)oc2cc1OS(C)(=O)=O	7	1.2*
CC(NC(=O)c1cc2n(n1)C(C(F)(F)F)CC(c1ccc(Br)cc1)N2)c1ccccc1 (centres undefined)	-2	1.1
FC(F)(F)c1cc(/C=C/c2ccccc2)no1	6	1.2
Nc1cc(S(=O)(=O)Nc2ccccc2)ccc1Cl	5	0.89
CSc1ccc(S(=O)(=O)N(CC(=O)Nc2ccc(C(C)=O)cc2)c2ccc(C)cc2)cc1	17	0.73*
COc1ccc(C(=O)Nc2ccc3oc(-c4ccccc4Cl)nc3c2)cc1Br	14	0.93
NC1=NC(=O)/C(=C/c2ccccc2OCc2ccc([N+](=O)[O-])cc2)S1	-7	0.97
CC(=O)C(C(C)=O)C1=CC(=O)C(=O)c2ccccc21	6	0.53*
COc1ccc(OC)c(NC(=O)/C(=C/c2ccccc2)c2ccccc2)c1	4	0.61*
CCOc1ccccc1NC(=O)c1ccc([N+](=O)[O-])cc1	-7	1
Cc1ccc(Cl)cc1NC(=O)C1CC(=O)N(c2ccc(F)cc2)C1 (centres undefined)	-16	1.1
COC(=O)c1cc(N2C(=O)C3C4C=CC(C5CC45)C3C2=O)ccc1Cl (centres undefined)	8	0.69*
O=[N+]([O-])c1ccc(NCCNS(=O)(=O)c2ccccc2)c(Cl)c1	13	0.98
CC(=O)Nc1ccc(S(=O)(=O)N/N=C(/C)c2cccs2)cc1	3	1.1
CN1CCN(c2ccc(/C=C3\Sc4ccccc4C3=O)cc2[N+](=O)[O-])CC1	-3	0.79*
O=C1Nc2ccc([N+](=O)[O-])cc2C1=Nc1ccc(-c2ccc(N=C3C(=O)Nc4ccc([N+](=O)[O-])cc43)cc2)cc1	8	0.77*
CC(O)c1cccc(NC(=O)c2cnn3c2NC(c2ccco2)CC3C(F)(F)F)c1 (centres undefined)	17	0.49*
O=C(Nc1ccc(F)c([N+](=O)[O-])c1)c1ccc2c(c1)OCCO2	22	0.87
Cc1ccc2oc(C(Cl)(Cl)Cl)cc(=O)c2c1	-2	0.6*

Bioassay records (PubChem BioAssay)
